Source: PubChem (National Center for Advancing Translational Sciences (NCATS))
FUS yeast rescue = rescues growth of FUS-expressing yeast; Potency, µM (titrated, usually from 76.6 µM), usual class: activators; 0.24% of 390,000 active; S. cerevisiae FUS-expressing, growth rescue, OD600, 24 h;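 further: plate controls were DMSO vehicle for no effect and reference control for full effect; nearly all actives have a fitted effect of over 55% in size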
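Quantitative HTS measuring growth restoration of FUS-toxic yeast. Galactose-induced cells (OD 0.005) were exposed 24hr at 30C to compounds at several concentrations, then absorbance at 600 nm was recorded.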
MBNL1-CUG inh = inhibitors of human MBNL1 binding to CUG repeat RNA; Q9NR56; TR-FRET MBNL1-His/biotin-(CUG)12 binding, 665/545 ratio; Potency, µM (top dose mostly 57.5 µM), for inactives: at the highest dose activity change, negative = inhibition, actives largely listed as inhibitors; 0.036% of 280,000 active; AID 2675; active means well fitted inhibition curve with a large enough effect in the signal ratio, with a control signal flat, not every such curve was filed as active; inconclusive means small, poorly fitted or top-dose-only effect, or effect the other way, or a change in a side signal; inactive means no such curve, though single readings can be large or run the other way; the % refers to the signal ratio; further: on the % scale 0 is the no-effect control and ±100 the full control effect
Target sequence (Q9NR56 whole entry, looked up): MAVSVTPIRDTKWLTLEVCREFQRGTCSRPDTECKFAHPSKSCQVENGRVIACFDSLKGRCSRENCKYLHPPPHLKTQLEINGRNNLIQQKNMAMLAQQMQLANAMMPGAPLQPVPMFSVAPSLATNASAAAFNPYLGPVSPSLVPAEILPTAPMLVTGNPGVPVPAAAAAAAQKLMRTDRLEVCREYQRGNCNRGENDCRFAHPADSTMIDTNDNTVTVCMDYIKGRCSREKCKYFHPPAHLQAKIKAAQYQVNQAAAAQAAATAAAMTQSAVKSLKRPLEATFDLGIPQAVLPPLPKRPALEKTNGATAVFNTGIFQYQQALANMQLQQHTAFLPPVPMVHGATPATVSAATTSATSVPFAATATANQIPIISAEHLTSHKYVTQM
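TR-FRET between His-tagged MBNL1 and biotin-(CUG)12 RNA, detected with Tb anti-His antibody (0.055 ng/ul) and streptavidin-XL665 (5 nM), 60 min at room temperature. Compounds titrated 92 nM to 58 uM; 665/545 nm ratio normalized to buffer and complex controls.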
TDP43 rescue = rescues yeast growth from TDP-43 toxicity | Potency, µM (titrated, usually from 46.1 µM), inactives show top-dose growth rescue (activation), usual class: activators | AID 652104 | 1.8% of 410,000 active | TDP-43 expressing yeast growth rescue, BacTiter-Glo, 24 h; further: % of control where 0% means no effect; nearly all actives have a fitted effect of over 50% in size
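Growth rescue of TDP-43-toxic yeast measured as ATP luminescence (BacTiter-Glo). Cells grown to mid-log in raffinose, induced in galactose at OD600=0.02, exposed to compound 24 hr at 30 deg C.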
Glioma ERSR ind = induces the endoplasmic reticulum stress response in human glioma cells; U87-MG GRP78 promoter luciferase reporter, 16 h; 0.02% of 420,000 active; AID 602332; Potency, µM, for inactives: top-dose activation, hits mostly activators; further: series mostly up to about 76 µM; % of control where 0% means no effect; nearly all actives have a fitted effect of over 35% in size
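Stably transfected U87-MG human glioma cells carrying a GRP78-based luminescent sensor were seeded at 1000 cells/well, pin-dosed with compounds and incubated 16 h. Luciferase reagent was then added, and end-point luminescence was read after 10 min at room temperature.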
Abeta rescue = restores growth of yeast expressing A-beta42 peptide; yeast expressing A-beta42, growth rescue, OD600, 48 h; response scale: 0% DMSO, 100% iron-clioquinol control; Potency, µM (doses to about 46.1 µM), most hits filed as activators; 0.063% of 410,000 active; AID 1347071; further: nearly all actives have a fitted effect of over 55% in size
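Growth rescue measured by 600 nm absorbance after 48 h yeast culture at 30 C with compound. Values normalized between DMSO and an equimolar ferric chloride plus clioquinol control.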
aSyn rescue = rescues yeast growth from alpha-synuclein toxicity; Yeast expressing alpha-synuclein, growth rescue, BacTiter-Glo, 24 h; Potency, µM (doses to about 46.1 µM), inactives show top-dose growth rescue (activation), actives largely listed as activators; 0.14% of 370,000 active; AID 652106; further: % of control where 0% means no effect; nearly all actives have a fitted effect of over 65% in size
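Screening used galactose-induced yeast with toxic alpha-synuclein levels, exposed to compound for 24 hr at 30 deg C. Cell growth, read with BacTiter-Glo luminescence, gave the measured signal.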
Numbers without * were called inactive; i = inactive; u = inconclusive; x = no result given; ! = a repeat was not active; [ ] = remark or other dose. Compounds with a hit are over-represented: about 2% of the library has one in this group of screens. Unless noted, the call rests on the fitted dose curve; in most records, active means well fitted curve in the direction sought with a large enough effect; inconclusive means small, poorly fitted or top-dose-only effect, or another doubt; inactive means no such curve, though single readings can be large; an effect the other way counts as inactive or inconclusive. Potency means the concentration at half of the fitted maximal effect.

SMILES	FUS yeast rescue	MBNL1-CUG inh	TDP43 rescue	Glioma ERSR ind	Abeta rescue	aSyn rescue
O=[N+]([O-])c1ccccc1/C=N/Nc1nccnc1Cl	i	u	-9.7%	6.0%	i	-11.4%
C[C@H](CN1CCCC1)C(=O)c1ccc(C(F)(F)F)cc1	x	x	x	-5.4%	x	x
Cc1ncc2c(c1CNS(=O)(=O)N(C)C)CCN(C(=O)c1ccc(F)cc1Cl)C2	x	x	x	-1.1%	x	x
C(=N\n1cnnc1)/c1cccc(OCCOc2ccccc2)c1	i	5.7%	u	-3.7%	i	2.7%
CCCCOc1ccc(C2C(=O)N(C3CCCCC3)CC(=O)N2CC2CCCO2)cc1 (configuration not stated)	8.91µM*	-12.8%	2.3%	-2.5%	i	5.8%
S=C(NCc1ccc2[nH]c3c(c2c1)CCCC3)Nc1ccccc1	i	27.3%	17.8µM*	-0.3%	u	u
CCn1cc(C(=O)N2CCN(c3cccc(C(F)(F)F)c3)CC2)c2cc(OC)c(OC)cc2c1=O	u	x	9.7%	1.8%	i	x
Cc1cc(Cl)ccc1-c1nc(NCc2ccccc2)nc2ccsc12	i	x	u	4.0%	i	23.7%
Cc1ccc(S(=O)(=O)N2CCCC2C(=O)Nc2nc3ccccc3s2)cc1 (configuration not stated)	i	-1.0%	6.8%	-3.5%	i	11.5%
Fc1ccc2nc(Nc3ccccc3)sc2c1	i	-2.8%	15.8µM*	11.3%	u	-10.7%
COc1cc(OC)c(/C=C/c2ccc3ccccc3[n+]2C)c(OC)c1	x	x	x	-6.1%	x	-20.3%
CNC(C#Cc1ccccc1)c1ccccc1C(F)(F)F (configuration not stated)	i	x	x	x	x	x
CCc1ccc(C2=NN(c3ccc(S(N)(=O)=O)cc3)C(c3ccc(F)cc3)C2)cc1 (configuration not stated)	x	9.4%	14.1µM*	-12.2%	u	13.9%
CN(c1ncnc(N)c1[N+](=O)[O-])C1CCCCC1	i	15.1%	12.6µM*	-4.1%	i	4.5%
CCOc1ccc(CSCCNC(=S)Nc2ccccc2)cc1	i	-2.2%	u	-2.0%	u	-12.8%
CCc1nc(N2CCN(C(=O)CCCl)CC2)c2c3c(sc2n1)CCCC3	i	x	20µM*	-7.5%	i	9.9%
O=S(=O)(c1ccc(Cl)c(Cl)c1)c1snnc1-c1ccccc1	i	-1.4%	12.6µM*	-3.6%	i	-18.6%
CCN(CC)C(=O)CC[C@H]1CC[C@]2(CCCN(CC3CC3)C2)O1	i	x	x	x	x	x
Cc1c(Cl)cccc1NS(=O)(=O)c1ccc(NS(=O)(=O)c2ccc3c(c2)OCCO3)cc1	22.4µM*	x	19.7%	-0.2%	i	x
Cc1ccccc1NC1=C(Cl)C(=O)OC1OC(=O)c1ccco1 (configuration not stated)	i	-9.9%	-9.9%	-3.1%	i	2.5%
CN(C)c1ccc(/C=C/c2sc3ccccc3[n+]2CCCCI)cc1	x	x	x	-10.3%	x	-49.2%
CC(NCc1ccco1)C(=O)N1CCN(c2ccc(F)cc2)CC1 (configuration not stated)	i	x	x	x	x	x
CCOC(=O)Cn1cc(CN2CCS(=O)(=O)N(Cc3ccccc3)C(C(=O)OC)C2)nn1 (configuration not stated)	i	x	x	x	x	x
Cc1nnc(SCC(=O)Nc2cc(-c3cc(C)c(C)cc3C)nn2-c2ccccc2)s1	25.1µM*	-3.4%	u	1.0%	i	0.7%
Cc1ccc2c(c1)CN(CCNC(=O)c1n[nH]c3c1CCCC3)CC(C)O2 (configuration not stated)	x	x	x	-2.9%	x	x
SMILES	FUS yeast rescue	MBNL1-CUG inh	TDP43 rescue	Glioma ERSR ind	Abeta rescue	aSyn rescue
COc1ccc(CNC(=S)Nc2ccccc2)cc1Cl	i	3.9%	16.8%	8.9%	u	6.3%
C#CCNC(=O)C[C@@H]1C[C@@](CCC(=O)OCC)(C(=O)OCC)C2=CCCCN2C1=O	i	x	x	x	x	x
CCOC(=O)c1c(-c2cccc([N+](=O)[O-])c2)csc1N	u	u	17.8µM*	-2.8%	i	3.4%
O=C(O/N=C(\c1ccccc1)c1ccncc1)c1ccccc1Cl	i	-2.3%	3.98µM*	-1.2%	i	u
Cc1ccccc1-c1nc(-c2cccnc2)no1	i	-3.0%	14.1µM*	7.4%	i	-0.1%
N/C(=N\OC(=O)C1CCCCC1)c1cccc(Br)c1	i	3.9%	-45.2%	2.5%	i	-35.8%
Cc1cc2c(c(-c3ccc4nc(C)ccc4c3)c1)OC(CNC(=O)Cc1ccn(C)c1)C2 (configuration not stated)	x	x	x	-2.6%	x	x
O=C(CCCn1c(=O)c2cccn2c2cccnc21)NCCc1ccc(Cl)cc1	i	2.0%	22.4µM*!	-4.8%	i	-10.6%
Cc1nn2c(=O)cc(COC(=O)c3ccc(NC(=O)COc4ccccc4F)cc3)nc2s1	i	x	5.8%	-4.9%	i	x
COc1ccccc1NC(=O)Nc1nn(C)c2cccc(N(C)C)c12	u	-0.9%	20µM*	-3.5%	i	-41.7%
COC(=O)c1ccccc1-c1cc(C)cc2c1OC(CNC(=O)c1cc(C)n(C)n1)C2 (configuration not stated)	x	x	x	-1.1%	x	x
Cc1cc(C(=O)N(Cc2cc3cc4c(cc3nc2N2CCOCC2)CCC4)CC2CCCO2)c(=O)[nH]c1C (configuration not stated)	x	x	x	3.9%	x	x
COc1ccc2[nH]c(C(O)C(O)c3nc4c(OC)c(OC)ccc4[nH]3)nc2c1OC (configuration not stated)	x	x	x	-3.2%	x	x
COc1ccc(N/C(C)=C/C(=S)Nc2ccccc2)cc1	i	1.6%	12.6µM*	-4.1%	i	22.4%
CN(C)CC(=O)Nc1nc(-c2ccccc2)cs1	i	-0.3%	5.9%	1.6%	i	-18.5%
C(=N\n1cnnc1)/c1ccc(OCc2cccc3ccccc23)cc1	i	7.6%	12.6µM*	0.4%	i	15.8%
CCOC(=O)c1cnc(-n2cc(C)cn2)nc1Nc1ccccc1OCC	i	-13.4%	20µM*	-2.8%	i	-15.3%
N#Cc1ccc(C(=O)NC(=S)NC2CCCCC2)cc1	i	x	22.4µM*	0.6%	u	-8.7%
Cc1ccc2nc(N3CCN(C(=O)CCC(=O)O)CC3)nc(-c3ccccc3)c2c1	i	11.3%	5.4%	-1.2%	i	0.3%
CCN1CCCCC(NC(=O)c2cc(OC)c(OC)c(OC)c2)C1=O (configuration not stated)	i	x	x	x	x	x
CCOc1ccc(Br)cc1CNCCSc1nnnn1-c1ccccc1	i	x	9.3%	31.6µM*	i	x
COc1ccc(NS(=O)(=O)c2ccc(SC)cc2)cc1	10µM*	-9.1%	11.9%	1.6%	i	-10.4%
